# In PubChem BioAssay (NCI):
# About 83,000 compounds went through this panel and 20% of them were active in at least one assay; those are over-represented in the sample as a whole.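 Testing used 96-well plates and a 48-hour single-concentration exposure. Example: -40 means 40% of the starting cells died.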 A number with no mark means an inactive call. Active and inactive are the calls of the source. Rule for the calls: active = growth percent below 10; inactive = the rest.
# System: HL-60(TB) leukemia
# Assay: NCI-60 one-dose screen, 48 h (100 = growth as untreated, 0 = no growth, -100 = all killed)
# Conditions: 10 µM unless noted
row,SMILES,growth
1,Cc1nn(-c2cccc(Cl)c2)c(C)c1N=Nc1ccc(Br)cc1,77.9%
2,COc1ccncc1S(=O)(=O)NC(=O)Nc1ccc(Cl)c(Cl)c1,84.8%
3,CCC(=O)c1cc([N+](=O)[O-])c(Br)s1,34%
4,Clc1ccc(C2CC(c3cccc(Nc4ccncc4)c3)=NN2c2ccc(Cl)cc2)cc1 (centres undefined),-45.3% (active)
5,CC(=O)c1ccc(C)cc1,93.4%
6,O=c1c2c3c(sc2nc(N/N=C/c2ccc(Br)cc2)n1Cc1ccccc1)CCCC3,71.2%
7,CCOC(=O)c1ccc(NC(=O)CSC(N)=O)cc1,93.2%
8,N=C(c1ccccc1)N(Cc1ccccc1)Cc1ccccc1,82.6%
9,CC(C)c1ccc(C(=O)Nc2nc3ccc(O)c(CN(C)C)c3s2)cc1,76.8%
